# From PubChem BioAssay (NCATS)
# Records with an inconclusive call do not appear. A call without a number means that no potency is given here. A number with no mark means an inactive call. The source made the active and inactive calls. Calls follow the shape of the dose curve; as a rule, active = well fitted cell-killing curve with a large enough effect; inconclusive = small, poorly fitted or top-dose-only effect; inactive = flat fitted curve, though single readings scatter.
# Assay: qHTS of pediatric cancer cell lines to identify multiple opportunities for drug repurposing: Primary screen for RD cells (AID 1347104); also: nearly all actives have a fitted effect of over 55% in size
# Settings: RD rhabdomyosarcoma viability, CellTiter-Glo luminescence, 48 h; series mostly up to 46 µM
# From the text: Drug repurposing or repositioning has been offered as a strategy for drug development in oncology programs. This approach has special potential for childhood cancers and other rare or orphan diseases, where the expected return on new drug development has been a disincentive to pharmaceuticals. […] In this project we exploit the poly-pharmacology of drugs to discover new indications via phenotypic screening of a panel of 19 well-characterized cell lines derived from solid tumors seen in children and adolescents. The goal is to identify approved drugs with previously unrecognized anticancer properties that has the potential to reveal new mechanisms and biological processes involved in carcinogenesis or drug resistance. We employed a titration-based paradigm (quantitative high-throughput screening or qHTS), where all compounds were tested at multiple concentrations for their effect on cell viability. Concentration-response curves (CRCs) were derived directly from the primary screen, and both potency and efficacy values were used to identify compounds with robust bioactivity profiles. We screened the NIH Chemical Genomics Center (NCGC) Pharmaceutical Collection (NPC) and Mechanism Interrogation Plate (MIPE) small molecule collections of approved and investigational compounds against these cell lines; and measured metabolically active cells after 48 hours of compound treatment as a proxy for cell viability. […] Assay Submitter: Nathalia J. Martinez, National Center for Advancing Translational Sciences, National Institutes of Health, Rockville, MD, USA; email: natalia.martinez@nih.gov Shen, M et al. Quantitative high-throughput phenotypic screening of pediatric cancer cell lines identifies multiple opportunities for drug repurposing. Oncotarget 2017 Dec 19;9(4):4758-4772. PMID 29435139.
# The cells were obtained from University of North Carolina (UNC), Pediatric Preclinical Testing Program (PPT), and Coriell Institute (CI). qHTS cell viability assay: Cells were assayed in growth media at a density of 500-1,000 cells/well. Five microliters of cells were dispensed into 1,536-well, white, solid-bottom, TC-treated plates (Greiner Bio One) using a multidrop dispenser and incubated at 37 degrees C, 5% CO2, under a humidified atmosphere for 5 hours. Twenty-three nanoliters of compounds and controls (neutral control DMSO or positive control bortezomib at final concentration of 2.3 µM) were subsequently transferred by Kalypsys pintool. For primary screens, the MIPE collection was tested at 11-point dilutions (final concentrations range from 0.78 nM to 46 µM) and the NPC collection at 8-point dilutions (final concentrations range from 0.59 nM to 46 µM). Compounds tested in follow-up screens were assayed at 11-point dilutions. Cells were incubated for 48 hours, followed by addition of 3 µL of CellTiter-Glo (Promega). After a 15 min incubation at room temperature, samples were analyzed for luminescence intensity using a ViewLux High-throughput CCD imager equipped with clear filters.
# Potency is read from the fitted curve at half-maximal effect.
SMILES,Potency,"activity change, negative = cytotoxic"
COc1cc(C(=O)N2CCCCCCC2)cc(OC)c1OC,inactive,
O=C(O)CCNC(=O)c1ccccc1,inactive,
CCN(CC)CCOc1ccccc1C(=O)CCc1ccccc1,inactive,
CCN[C@@H]1C[C@H](N)[C@@H](OC2OC(CN)=CCC2N)[C@H](O)[C@H]1O[C@H]1OC[C@](C)(O)[C@H](NC)[C@H]1O (stereo not given in full),,-1.92% [at 0.597 µM]
CN1CCN(c2cc3c(cc2F)c(=O)c(C(=O)O)cn3-c2ccc(F)cc2)CC1,inactive,
O[C@@H](c1cc(C(F)(F)F)nc2c(C(F)(F)F)cccc12)[C@H]1CCCCN1,23.7 µM (active),
CC1=C(C(=O)O)N2C(=O)[C@@H](NC(=O)[C@H](N)c3ccccc3)[C@H]2SC1,inactive,
Cl/C(=C\n1cncn1)c1ccc(Cl)cc1Cl,inactive,
CCN(CC)CCOc1ccc2c(c1)C(=O)c1cc(OCCN(CC)CC)ccc1-2,21.1 µM (active),
Cc1nc(-c2ccc(Cl)cc2)oc1COC(C)(C)C(=O)O,inactive,
CCN1CCN(C(=O)N[C@@H](C(=O)N[C@@H]2C(=O)N3C(C(=O)O)=C(CSc4nnnn4C)CS[C@H]23)c2ccc(O)cc2)C(=O)C1=O,inactive,
CCCCN1C[C@H](O)[C@@H](O)[C@H](O)[C@H]1CO,inactive,
COc1ccc(C(Cl)=C(c2ccc(OC)cc2)c2ccc(OC)cc2)cc1,inactive,
CCCCCCCCCCCCCCCCO,inactive,
CN(C)C(=O)Nc1ccc(Cl)c(Cl)c1,inactive,
CCc1cc(Cl)c(OC)c(C(=O)NC[C@@H]2CCCN2CC)c1O,inactive,
COP(=O)(OC)OC(c1ccc(Cl)cc1)P(=O)(OC)OC (stereo not given),inactive,
CC(C)[C@@H]1CC[C@@H](C)CC1=O,inactive,
CCCCCN=C(N)N/N=C/c1c[nH]c2ccc(OC)cc12,7.5 µM (active),
COc1cc(C)nc(-n2nc(C)cc2OC)n1,inactive,

SMILES,Potency,"activity change, negative = cytotoxic"
C/C=C/C=N/NC(=O)c1ccncc1,inactive,
CC(=O)O[C@H]1C[C@@H]2CC[C@@H]3[C@H](CC[C@@]4(C)[C@H]3C[C@H]([N+]3(C)CCCCC3)[C@@H]4OC(C)=O)[C@@]2(C)C[C@@H]1N1CCCCC1,inactive,
COc1ccc(C(=O)c2ccccc2)c(O)c1,inactive,
CC1(COc2ccc(CC3SC(=O)NC3=O)cc2)CCCCC1 (stereo not given),inactive,
CCC(C(=O)OCCOCCN(CC)CC)c1ccccc1 (stereo not given),inactive,
CC(C)NCC(O)c1ccc2ccccc2c1 (stereo not given),inactive,
Cc1c[nH]c2ccccc12,inactive,
C#C[C@]1(O)CC[C@H]2[C@@H]3CCc4cc(OC)ccc4[C@H]3CC[C@@]21C,inactive,
CCN1CCCC(OC(=O)C(c2ccccc2)c2ccccc2)C1 (stereo not given),inactive,
CN1CCN(CCC(=O)N2c3ccccc3Sc3ccc(C(F)(F)F)cc32)CC1,23.7 µM (active),
Cc1cccc(C)c1NC(=O)CN1CCCCCC1,inactive,
C#C[C@]1(O)CC[C@H]2[C@@H]3CCC4=CC(=O)CC[C@@H]4[C@H]3CC[C@@]21CC,inactive,
O=C1OC(CN2CCOCC2)CN1/N=C/c1ccc([N+](=O)[O-])o1 (stereo not given),inactive,
FC(F)(F)C(F)(F)C(F)(F)C(F)(F)C(F)(F)C(F)(F)C(F)(F)C(F)(F)Br,inactive,
CC(C)Cn1cnc2c1c(=O)n(C)c(=O)n2C,inactive,
CO[C@H]1C=CO[C@@]2(C)Oc3c(C)c(O)c4c(O)c(c(/C=N/N5CCN(C)CC5)c(O)c4c3C2=O)NC(=O)/C(C)=C\C=C[C@H](C)[C@H](O)[C@@H](C)[C@@H](O)[C@@H](C)[C@H](OC(C)=O)[C@@H]1C,inactive,
COc1cc(O)c(C(=O)c2ccccc2)cc1S(=O)(=O)O,inactive,
O=C(O)c1ccc(S(=O)(=O)N(Cl)Cl)cc1,inactive,
CC(O)Cn1cnc2c1c(=O)n(C)c(=O)n2C (stereo not given),inactive,
COc1ccc(CN(CCN(C)C)c2ncccn2)cc1,inactive,
